Reference: PubChem BioAssay AID720650 (Broad Institute, 2013)
A number with no mark means an inactive call. Calls of active or inactive are those of the source. The rule behind the calls is not given here.

Experiment: C difficile toxins, biochemical counterscreen, UDPG substrate absence, confirmatory dose response (AID 720650)
Conditions: series mostly up to 19.5 µM

SMILES | AC50
COc1ccc(SC[C@H](C)CN2CC[C@H](NC(=O)OCc3ccccc3)CCC2=O)cc1 | inactive
CC(=O)Oc1ccc2nc(/C=C/c3ccccc3)oc(=O)c2c1 | inactive
Cc1cc(C)c2sc(NNC(=O)C3COc4ccccc4O3)nc2c1 (configuration not stated) | 0.645 µM (active)
CC(=O)C(Sc1nccc(-c2cccs2)n1)C(C)=O | 9.69 µM (active)
CCCCn1c(N)c(N(CC)C(=O)c2cccs2)c(=O)[nH]c1=O | > 39 µM
COc1ccc2[nH]c3c(=O)n(CCCCC(=O)NCCN4CCCC4)c(=S)[nH]c3c2c1 | 18.5 µM (active)
O=C(C[C@H]1C[C@@H]2c3cc(NC(=O)c4ccc5c(c4)OCO5)ccc3O[C@@H]2[C@@H](CO)O1)NCc1cccc(F)c1 | inactive
O=C(C[C@H]1C[C@H]2c3cc(NC(=O)c4ccc5c(c4)OCO5)ccc3O[C@H]2[C@H](CO)O1)NCc1cccc(F)c1 | inactive
Cc1ccc(C(=O)Nc2ncc([N+](=O)[O-])s2)cc1 | > 39 µM
O=C(Nc1ccc(O)cc1)/C(=C/c1ccco1)NC(=O)c1ccccc1 | 14.7 µM (active)
CCNC(=O)C[C@H]1CC[C@@H]2[C@H](COc3ccc(NC(C)=O)cc3C(=O)N2C)O1 | inactive
O=C(Nc1ccc(N2CCOCC2)c(Cl)c1)c1ccc(F)cc1 | inactive
Cc1cccc2sc(NNC(=O)C3COc4ccccc4O3)nc12 (configuration not stated) | 0.294 µM (active)
COCC(=O)N1CC[C@@H]2[C@H]1c1cc(-c3ccc(F)cc3)ccc1N(C)[C@H]2CO | 7.2 µM (active)
CC(C)Cc1[nH]c(=O)c(C#N)c2c1CCCC2 | inactive
O=C(c1cn(-c2ccccc2)nc1-c1ccncc1)n1nnc2ccccc21 | inactive
CCOC(=O)c1ccc[n+](CC(=O)c2ccc(NC(=O)c3ccccc3)cc2)c1 | inactive
O=C(/C=C/c1ccccc1)Nc1cccnc1Cl | > 39 µM
COc1ccc(N2CCN(CCNC(=O)Nc3cc(Cl)ccc3OC)CC2)cc1 | inactive
COc1ccc(C2=NS(=O)(=O)N(C)C(C(=O)N(C)Cc3ccccc3)=C2)cc1 | inactive
O=C(Nc1ccc(O)cc1)/C(=C\c1ccncc1)NC(=O)c1ccccc1 | 11.8 µM (active)
Cc1cccc(-c2n[nH]c(=S)n2/N=C/C=C/c2ccco2)c1 | inactive
COc1cc(/C=C/C(=O)OCC(=O)c2ccc[nH]2)ccc1O | inactive
O=C(NCc1ccccc1)C1Cc2c(-c3cccc(F)c3)ccnc2O1 (configuration not stated) | inactive
CN1C(=O)c2cc(NC(=O)Nc3ccccc3Cl)ccc2OC[C@H]2O[C@@H](CC(=O)NCCCN3CCOCC3)CC[C@H]21 | inactive

SMILES | AC50
COc1cc(/C=C/C(=O)c2ccc([N+](=O)[O-])o2)ccc1O | inactive
NS(=O)(=O)c1ccc(NC(=S)NCc2ccc3c(c2)OCO3)cc1 | > 39 µM
Cc1ccc(C(=O)OCC(=O)c2cc(C)n(CC3CCCO3)c2C)cc1 (configuration not stated) | inactive
COc1ccc(C2=NS(=O)(=O)N(C)C(C(=O)N3CCN(C)CC3)=C2)cc1 | inactive
Nc1cc(=O)[nH]c(SCC(=O)Nc2ccccc2Sc2ccc(Cl)cc2)n1 | inactive
CCCCN(C)c1c(C)nc2ccc(C(=O)NCc3cccs3)cn12 | 20.4 µM (active)
COc1cc(/C=C/C(=O)OCC(=O)Nc2ccc(S(N)(=O)=O)cc2)ccc1O | inactive
O=C(C[C@H]1CC[C@H]2[C@@H](COC[C@H](O)CN2C(=O)Nc2ccc(Cl)c(Cl)c2)O1)NCc1ccncc1 | inactive
CCn1c(=S)[nH]c2c(=O)n(C)c(=O)n(C)c21 | 13.2 µM (active)
CN(C)CCNc1ccc(CO)c2sc3ccc(O)cc3c(=O)c12 | 6.06 µM (active)
C[C@H]1CN([C@@H](C)CO)S(=O)(=O)c2ccc(-c3ccncc3)cc2O[C@H]1CN(C)Cc1ccc(Oc2ccccc2)cc1 | inactive
COC(=O)/C=C/C(=O)Nc1ccc(O)c(Cl)c1 | 13.6 µM (active)
CCS(=O)(=O)c1ccc2oc(Nc3ccc(C(C)(C)C)cc3)nc2c1 | inactive
Cc1ccc(C(=O)Nc2ccc(O)cc2C(=O)O)cc1C | > 39 µM
CSc1ccc(/C=N/N2CCN(Cc3ccc(Cl)cc3)CC2)cc1 | inactive
CCC(=O)Nc1ccc2c(c1)OC[C@@H](C)N(C(=O)NC(C)C)C[C@@H](C)[C@@H](OC)CN(C)C2=O | inactive
COc1ccccc1CNC(=O)CNC(=O)N1CC(=O)Nc2ccccc21 | inactive
CS(=O)(=O)Nc1cccc(C2=NN(C(=O)c3ccccc3)C(c3cccs3)C2)c1 (configuration not stated) | inactive
COc1cc(-c2noc(C)c2C#CC2(O)CCCCC2)cc(OC)c1OC | inactive
COc1ccc(-c2cn3cc(C)ccc3n2)cc1F | > 39 µM
O=C(O)C1C(=O)NCC1c1ccccc1 (configuration not stated) | inactive
CC(C)(C)N1C(=O)c2ccc(C(=O)Nc3ccc(O)cc3)cc2C1=O | 8.25 µM (active)
N#CCCN(C(=O)COC(=O)c1cc(=O)c2ccccc2o1)c1ccccc1 | inactive
COc1ccc(NS(=O)(=O)c2cc(N=Nc3c(O)[nH]c(=O)[nH]c3=O)ccc2Cl)cc1 | inactive
O=C1NC(=O)/C(=C/c2ccc(O)cc2)S1 | 8.69 µM (active)

SMILES | AC50
COc1ccc(-c2cnc3c(c2)C(=O)N([C@@H](C)CO)C[C@H](C)[C@H](CN(C)C(=O)C2CCCCC2)O3)cc1 | inactive
CCC(=O)c1cn(CC(=O)Nc2cccc(C)c2C)c2ccccc12 | inactive
Cn1cnnc1SCC(=O)NC1CCCCC1 | inactive
COc1ccc(C(CNC(=O)c2oc3ccc(OC)cc3c2C)N2CCCC2)cc1 (configuration not stated) | > 39 µM
Nc1ccc2nc(-c3cccs3)[nH]c2c1 | 11 µM (active)
O=C(C[C@@H]1CC[C@H]2[C@@H](COC[C@@H](O)CN2C(=O)c2ccccn2)O1)NC1CCC1 | inactive
O=C(NC(=S)NNC(=O)c1ccccc1F)c1cccnc1 | inactive
O=c1c2ccc(Cl)cc2[nH]c(=S)n1-c1cccnc1 | inactive
COc1ccc(-c2ccc(OC(=O)NC3CCS(=O)(=O)C3)cc2)cc1 (configuration not stated) | 12.6 µM (active)
CC(=O)Nc1cccc2cc(O)ccc12 | 11.1 µM (active)
O=C(Nc1ccc(N2CCOCC2)c(Cl)c1)c1ccc2c(c1)OCCO2 | inactive
O=C(c1ccc2c(c1)N(Cc1ccccc1)C(=O)c1ccccc1S2)N1CCCC1 | 16.2 µM (active)
O=C(CN1C(=O)NC2(CCCc3ccccc32)C1=O)NCc1cccs1 (configuration not stated) | inactive
COc1ccc(CC(=O)NNC(=S)NC(=O)c2cccnc2)cc1 | inactive
Cc1cccc(/C=C/c2onc(C)c2S(=O)(=O)N2CCC(C(=O)N3CCC(C)CC3)CC2)c1 | inactive
COc1cc(/C=C(\C#N)C(=O)Nc2ccc3c(c2)OCCO3)ccc1O | > 39 µM
Nc1c(Cl)ncnc1NCCc1ccc(O)cc1 | 18.6 µM (active)
Cn1ncc(Cl)c1C(=O)N/N=C/c1cccc(OC2CSC2)c1 | > 39 µM
O=c1[nH]nc(-c2ccc(F)cc2)cc1Cc1ccccc1 | inactive
O=C(N/C(=C\c1ccc(O)cc1)C(=O)N1CCCCC1)c1ccccc1 | inactive
CC(C)Cc1cc(C(=O)N2CCCC(CO)(Cc3ccc(F)cc3)C2)no1 (configuration not stated) | inactive
O=C(C[C@@H]1C[C@H]2c3cc(NC(=O)Nc4ccccc4)ccc3O[C@H]2[C@H](CO)O1)NCc1ccccc1 | inactive
S=c1nc(-c2ccc(Cl)cc2)[nH][nH]1 | 3.22 µM (active)
CCCNC(=O)C1CCN(S(=O)(=O)c2c(C)noc2/C=C\c2ccc(OC)cc2)CC1 | inactive
COc1cccc(/C=C/c2onc(C)c2S(=O)(=O)N2CCC(C(=O)NC3CCCCCC3)CC2)c1 | inactive

SMILES | AC50
O=C(C[C@H]1CC[C@H]2[C@@H](COC[C@@H](O)CN2Cc2ccccc2)O1)NCCc1ccccc1 | inactive
COc1ccc(NC2CCCN(C(=O)CN3CCOC3=O)C2)cc1OC (configuration not stated) | inactive
Cc1ccc(C2=NS(=O)(=O)N(C)C(C(=O)NCc3ccccc3)=C2)cc1 | inactive
CCCS(=O)(=O)NC(=O)C1(C)CCN(C(=O)c2ccco2)C1 (configuration not stated) | inactive
CCOC(=O)c1ccc(NC(=O)Oc2cc(C)c(Cl)cc2C(C)C)cc1 | inactive
CSc1ccccc1NC(=O)C1=CC(c2ccc(C)cc2)=NS(=O)(=O)N1C | inactive
CCCc1[nH]c(=O)c(C#N)c2c1CCCC2 | inactive
COc1cc(/C=N/NC(=O)CCN2CCCCC2)ccc1O | inactive
O=C(NNc1ccc(-c2csnn2)cc1)c1cc(Cl)cc(Cl)c1 | < 0.16 µM (active)
O=c1[nH]c(/C=C\c2ccc(O)cc2)nc(O)c1[N+](=O)[O-] | 12.2 µM (active)
CN(C)/C=C(\C#N)C(=O)Nc1ccc(O)cc1F | 9.11 µM (active)
COC(=O)[C@@]12CCCCN1[C@H](c1ccc(-c3ccccc3)c(OC)c1)[C@H]1C(=O)N(C)C(=O)[C@H]12 | inactive
CC(Sc1nc2ccccc2n1C)C(=O)Nc1ccc(N2CCOCC2)cc1 (configuration not stated) | inactive
Cc1ccc(Oc2c(CO)c(-c3ccccc3)nn2C)cc1 | inactive
Cc1nc2ccccn2c1-c1ccnn1S(=O)(=O)c1ccc(F)cc1 | inactive
Oc1ccc(Nc2nc(Cl)nc(NCc3ccco3)n2)cc1 | inactive
COc1cc2[nH]c(=S)n(Cc3cccs3)c(=O)c2cc1OC | inactive
COC(=O)C1=C(c2ccc(OCc3ccccc3)cc2)C[C@@H]2CC[C@H]1N2C(=O)NCCCc1ccccc1 | inactive
O=C(C1CCOCC1)N1CC[C@@H]2[C@@H](CO)Nc3ccc(-c4ccc(F)cc4)cc3[C@@H]21 | 22 µM (active)
NC(=O)c1ccc(NC(=O)CSc2nnc(C3CC3)n2C2CC2)cc1 | inactive
O=C(NN=Cc1cc(Br)c(O)c(Br)c1)c1ccccc1NS(=O)(=O)c1cccs1 | inactive
Oc1cc(O)cc(/C=C/c2ccc(O)c(O)c2)c1 | inactive
